# Test results: PubChem BioAssay (EPA / NIEHS)
# Several values for one entry are separate records, joined by “and”; a condition that tells them apart may be missing. Equal values may be shown once. Inconclusive results are not listed. Activity calls are given as the source filed them. Rule for the calls, unless noted: active = hit-call score of the fitted dose curve at least 0.9, where 1 is the maximum; inconclusive = response in the unintended direction; inactive = score below 0.9.
# What was measured:
# IYD (gene 389434) = assay: CCTE_GLTED_hIYD: CCTE's human Iodotyrosine Deiodinase (xIYD) Inhibition Assay, Great Lakes Toxicology and Ecology Division (GLTED) Lab (AID 2284317);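 note: cell-free human IYD enzyme made in baculovirus insect cells; iodide freed from monoiodotyrosine measured by cerium arsenite color change at 420 nm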
# Procedure, shortened: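 Deiodination of MIT by insect-cell-produced human IYD is measured after a 3 h incubation with test chemical. Free iodide passes through a Dowex column and accelerates Sandell-Kolthoff Ce4+ reduction, read at 420 nm; run in triplicate.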
# [1] = IUF_NPC2-5_cell_number_120hr: Cell Number Assessment at 120 hours in the Leibniz Research Institute for Environmental Medicine (IUF) Neural Progenitor Cell Migration and Differentiation Assay (NPC2-5) (AID 2284308; active = hit-call score of the fitted dose curve at least 0.9, where 1 is the maximum; inactive = score below 0.9;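 note: count of Hoechst-stained nuclei in migration zone around plated human neural progenitor spheres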)
# Procedure, shortened: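 Cell number is taken as all Hoechst-positive nuclei detected in the area into which cells migrate out of the sphere, scored at 120 h and referenced to DMSO solvent control, which was kept at no more than 0.1%.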
# [2] = IUF_NPC2-5_viability_120hr: Viability Assessment at 120 hours in the Leibniz Research Institute for Environmental Medicine (IUF) Neural Progenitor Cell Migration and Differentiation Assay (NPC2-5) (AID 2284312; active = hit-call score of the fitted dose curve at least 0.9, where 1 is the maximum; inactive = score below 0.9)
# Procedure, shortened: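 Human fetal (GW 16-19) neural progenitor spheres of 0.3 mm were plated on poly-D-lysine/laminin in N2 differentiation medium and exposed from day 0 for 120 h, with half-medium refresh at day 3. Viability was read as alamar blue resazurin-to-resorufin fluorescence against DMSO.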
# [3] = VALA_TUBIPS_Antagonist_TubuleLength: VALA Sciences human iPS-derived Endothelial Tubule Formation (TUBIPS) Antagonist Assay (AID 2284313)
# Procedure, shortened: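 Tubule length was quantified by high-content imaging of CD31- and nuclear-stained cells, with 0.1% DMSO as neutral and 100 uM suramin as inhibition control. Compounds were applied for 3 days, in 10 ng/ml VEGF, to cultures pre-grown 3 days.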
# [4] = CCTE_Mundy_HCI_iCellGluta_NOG_NeuriteLength: CCTE's Neurite Outgrowth Assay in iCellGluta cells for Neurite Length, Mundy Lab (AID 2284318)
# Procedure, shortened: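 Automated high-content imaging of betaIII-tubulin (Alexa Fluor-488) and Hoechst-stained cells gave neurite length, normalized to the DMSO baseline.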
# [5] = VALA_TUBHUV_Antagonist_CellCount: Viability Assessment in the VALA Sciences human Umbilical Vein Endothelial Tubule Formation (TUBHUV) Antagonism Assay (AID 2284310)
# Procedure, shortened: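 Read-out is imaged cell count after nuclear and CD31 staining, fitted against 0.1% DMSO vehicle. Compounds were added for 3 days, in 10 ng/ml VEGF assay medium, to HUVEC–HDF co-cultures pre-grown 3 days.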
# [6] = VALA_TUBIPS_Agonist_TubuleLength: VALA Sciences human iPS-derived Endothelial Tubule Formation (TUBIPS) Agonism Assay (AID 2284311)
# Procedure, shortened: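 Agonist-mode readout is the gain in imaged tubule length versus DMSO baseline. It was measured by fluorescence high-content imaging 72 h after dosing human iPSC-derived endothelial cells.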
# [7] = VALA_MIGHUV2_CellCount: Viability Assessment in the VALA Sciences human Umbilical Vein Endothelial Cell Migration (MIGHUV) Assay, Area of Scratch Wound after Recovery (AID 2284314)
# Procedure, shortened: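 Viability read-out: Hoechst-stained nuclei counted by fluorescence imaging after a 24 h recovery period in fixed, scratched HUVEC plates. Compound was dosed within 30 min of scratching at six concentrations (triplicate); DMSO at 0.1 % served as baseline.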
# [8] = VALA_MIGHUV2_Bcatenin: VALA Sciences human Umbilical Vein Endothelial Cell Migration (MIGHUV) Assay, Nuclear Translocation of beta-Catenin after Recovery (AID 2284315)
# Method: (§1) VALA_MIGHUV2_BCatenin is a cell-based, multiplexed assay that uses umbilical vein-derived endothelial cells (HUVEC). Measurements were taken 24 hours after chemical dosing in a 96-well plate.VALA_MIGHUV2_Bcatenin is the one of two assay components measured from the VALA_MIGHUV2 assay. It is designed to make measurements of nuclear translocation of CTNB, a form of morphology reporter, as detected with fluorescence intensity signals by HCS Fluorescent Imaging technology.Data from the assay component VALA_MIGHUV2_BCatenin was analyzed at the endpoint, VALA_MIGHUV2_BCatenin, in the positive analysis fitting direction relative to DMSO as the negative control and baseline of activity. Using a type of morphology reporter, gain-of-signal activity can be used to understand developmental effects. To generalize the intended target to other relatable targets, this assay endpoint is annotated to the neurodevelopment intended target family, where the subfamily is migration.
# (§2) Cells were seeded on 384-well microplates (day-0) at a density of 9000 cells per well for detection of wound area recovery or 4000 cells per well for detection of beta-catenin (CTNB) immunoreactivity and incubated in Endothelial Cell Growth Medium (CAI, San Diego; catalog 211-500). After 24 hours of culture, the HUVEC plates were scratched using a custom scratch head with the Bravo liquid handling system. […]
# [9] = VALA_MIGHUV2_WoundArea: VALA Sciences human Umbilical Vein Endothelial Cell Migration (MIGHUV) Assay, Area of Scratch Wound after Recovery (AID 2284316)
# Method: as §1, with “96-well plate.VALA_MIGHUV2_WoundArea” for “96-well plate.VALA_MIGHUV2_Bcatenin”, “of endothelial migration,” for “of nuclear translocation of CTNB,”, “Imaging technology. Data” for “Imaging technology.Data”, “component VALA_MIGHUV2_WoundArea” for “component VALA_MIGHUV2_BCatenin”, “endpoint, VALA_MIGHUV2_WoundArea,” for “endpoint, VALA_MIGHUV2_BCatenin,”
# as §2
smiles,measurement,setting,value
CCOc1cccc(-n2cc(C(=O)N3CCN(c4cc(C(=O)O)c5ccccc5c4)CC3)nc2-c2ccc(C)cc2)c1,AC50,IYD (gene 389434),116 µM (active)
O=P(OC(CCl)CCl)(OC(CCl)CCl)OC(CCl)CCl,outcome,[1],inactive
same,outcome,[2],inactive
same,outcome,[3],inactive
same,outcome,[4],inactive
CC(C)c1cccc(C(C)C)c1N1C(=O)c2ccc(O)cc2C1=O,outcome,[5],inactive
same,outcome,[6],inactive
same,AC50,[3],10.3 µM (active) and 72.7 µM (active)
same,AC50,[7],85.8 µM (active)
same,AC50,[8],17.4 µM (active) and 53.1 µM (active)
same,AC50,[9],17.8 µM (active) and 74 µM (active)
CN(C)c1ccc(N=NS(=O)(=O)O)cc1,AC50,IYD (gene 389434),47.9 µM (active)
CC[C@H]1OC(=O)[C@H](C)[C@@H](O[C@H]2C[C@@](C)(OC)[C@@H](O)[C@H](C)O2)[C@H](C)[C@@H](O[C@@H]2O[C@H](C)C[C@H](N(C)C)[C@H]2O)[C@](C)(O)C[C@@H](C)C(=O)[C@H](C)[C@@H](O)[C@]1(C)O,outcome,[4],inactive
O=C(OC[C@H]1O[C@@H](OC(=O)c2cc(O)c(O)c(OC(=O)c3cc(O)c(O)c(O)c3)c2)[C@H](OC(=O)c2cc(O)c(O)c(OC(=O)c3cc(O)c(O)c(O)c3)c2)[C@@H](OC(=O)c2cc(O)c(O)c(OC(=O)c3cc(O)c(O)c(O)c3)c2)[C@@H]1OC(=O)c1cc(O)c(O)c(OC(=O)c2cc(O)c(O)c(O)c2)c1)c1cc(O)c(O)c(OC(=O)c2cc(O)c(O)c(O)c2)c1,AC50,IYD (gene 389434),13.3 µM (active)
